Test results: PubChem BioAssay (EPA / NIEHS)
Several values for one entry are separate records, joined by “and”; a condition that tells them apart may be missing. Equal entries are not always repeated. Records with an inconclusive call do not appear. Activity calls are given as the source filed them. How the source made its calls, unless noted: active means hit-call score of the fitted dose curve at least 0.9, where 1 is the maximum; inactive means score below 0.9.

Assays:
[1] = read-out: Macrophage colony-stimulating factor (MCSF), CSF1 (gene 1435); test: BSK_LPS_MCSF: BioMAP Diversity Plus: LPS Assay for Macrophage colony-stimulating factor (MCSF) Biomarker Activity (AID 2283083); details: primary human HUVEC with PBMC; actives raise or lower the signal
Outline: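 Bidirectional fitting against DMSO was applied to M-CSF levels read by ELISA at 24 h post-dose. The system pairs human umbilical vein endothelium with peripheral blood mononuclear cells; parallel SRB staining tracked cytotoxicity.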

[2] = read-out: Tissue Factor, F3 (gene 2152); test: BSK_LPS_TissueFactor: BioMAP Diversity Plus: LPS Assay for Tissue Factor Biomarker Activity (AID 2283084); details: primary human HUVEC with PBMC; actives raise or lower the signal
Outline: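 Compound was added to an endothelial cell/PBMC co-culture, and after 24 h tissue factor (CD142) was read by ELISA. Gain or loss of signal was fitted against a DMSO baseline, and parallel SRB staining (560 nm) tracked overt cytotoxicity.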

[3] = read-out: Tumor necrosis factor (Homo sapiens) (UniProt P01375); test: BSK_LPS_TNFa: BioMAP Diversity Plus: LPS Assay for Tumour Necrosis Factor alpha (TNFa) Biomarker Activity (AID 2283085); details: primary human HUVEC with PBMC; actives raise or lower the signal;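 on AC50: TNFa protein level quantified by ELISA in the co-culture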
Outline: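 Cells (umbilical vein endothelium plus peripheral blood mononuclear cells) were dosed with chemical, incubated 24 h, then TNFa was quantified by ELISA; values derive from bidirectional fitting with DMSO as baseline.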

CD38, CD38 (gene 952) = test: BSK_SAg_CD38: BioMAP Diversity Plus: SAg Assay for CD38 Biomarker Activity (AID 2283087); details: primary human HUVEC with PBMC; actives raise or lower the signal
Outline: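 CD38 quantified by ELISA (fluorescence) in a superantigen-activated endothelial cell–PBMC co-culture at 24 h post-dose. Activity fitted in both directions relative to DMSO; parallel SRB and Alamar Blue cytotoxicity read-outs.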

CD40, CD40 (gene 958) = test: BSK_SAg_CD40: BioMAP Diversity Plus: SAg Assay for CD40 Biomarker Activity (AID 2283088); details: primary human HUVEC with PBMC; actives raise or lower the signal
Outline: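 CD40 is measured by fluorescence ELISA in an endothelial/PBMC primary human co-culture at 24 h post-dose. Fitting is bidirectional, DMSO baseline. Parallel SRB staining (560 nm) flags cytotoxicity.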

CD69, CD69 (gene 969) = test: BSK_SAg_CD69: BioMAP Diversity Plus: SAg Assay for CD69 Biomarker Activity (AID 2283089); details: primary human HUVEC with PBMC; actives raise or lower the signal;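 on AC50: cell surface CD69 protein quantified by ELISA with fluorescence detection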
Outline: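 Primary human vascular co-culture (umbilical vein endothelium with peripheral blood mononuclear cells) exposed to test chemical for 24 h. CD69 levels quantified by fluorescence ELISA; DMSO served as negative control for bidirectional fitting.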

[4] = read-out: Monocyte Chemoattractant Protein-1 (MCP1), CCL2 (gene 6347); test: BSK_SAg_MCP1: BioMAP Diversity Plus: SAg Assay for Monocyte Chemoattractant Protein-1 (MCP1) Biomarker Activity (AID 2283090); details: primary human HUVEC with PBMC; actives raise or lower the signal
Outline: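 Values derive from bidirectional fitting of ELISA-measured MCP1 against DMSO controls. Readings were taken 24 h after dosing human vascular endothelial cells co-cultured with peripheral blood mononuclear cells under superantigen stimulation.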

[5] = read-out: E-selectin (Homo sapiens) (UniProt P16581); test: BSK_SAg_Eselectin: BioMAP Diversity Plus: SAg Assay for Eselectin Biomarker Activity (AID 2283091); details: primary human HUVEC with PBMC; actives raise or lower the signal
Outline: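 Cell-surface E-selectin is read by ELISA at 24 h in the SAg co-culture of HUVEC and PBMC. Curves are fitted in both directions relative to DMSO. Parallel SRB total-protein staining tracks overt toxicity.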

[6] = read-out: Monokine induced gamma interferon (MIG), CXCL9 (gene 4283); test: BSK_SAg_MIG: BioMAP Diversity Plus: SAg Assay for Monokine induced gamma interferon (MIG) Biomarker Activity (AID 2283092); details: primary human HUVEC with PBMC; actives raise or lower the signal
Outline: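 Endothelial cells and PBMC were co-cultured, exposed to test chemicals, and sampled 24 h later. MIG was measured by ELISA, and responses were fitted in both directions relative to DMSO.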

[7] = BSK_SAg_PBMCCytotoxicity: PBMC Cytotoxicity Assessment in the BioMAP Diversity Plus: SAg Assay (AID 2283093); details: primary human HUVEC with PBMC;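 further: PBMC viability measured as Alamar Blue reduction fluorescence at 546/580 nm; fitted both ways against DMSO so a hit may be loss or gain of signal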;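 on AC50: PBMC superantigen activated with SEB plus TSST-1 one hour after compound addition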
Outline: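 Alamar Blue reduction (6 h, 546/580 nm) reports PBMC cytotoxicity after 90 h superantigen activation (SEB, TSST-1; 20 ng/mL final each) with 1 h compound pre-treatment. Gain or loss of signal fitted versus DMSO.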

[8] = read-out: Interleukin-8 (IL8), CXCL8 (gene 3576); test: BSK_SAg_IL8: BioMAP Diversity Plus: SAg Assay for Interleukin-8 (IL8) Biomarker Activity (AID 2283094); details: primary human HUVEC with PBMC; actives raise or lower the signal
Outline: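 Chemicals were dosed onto a human endothelial–PBMC co-culture, and IL-8 was quantified by ELISA after 24 h. Both increases and decreases were fitted relative to DMSO.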

[9] = BSK_SAg_Proliferation: Cell Proliferation Assessment in the BioMAP Diversity Plus: SAg Assay (AID 2283095); details: primary human HUVEC with PBMC;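 further: relative cell number as total protein by SRB absorbance in sub-confluent culture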
Outline: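 Absorbance of sulforhodamine B at 560 nm reports total protein in a human vascular endothelial/PBMC co-culture after 96 h chemical exposure. Gain or loss of signal is fitted in both directions against DMSO.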

[10] = BSK_SAg_SRB: Viability Assessment in the BioMAP Diversity Plus: SAg Assay (AID 2283096); details: primary human HUVEC with PBMC;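 further: cells read one day after compound addition; hits may be either gain or loss of signal compared with DMSO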
Outline: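 This overt-cytotoxicity endpoint quantifies protein in human endothelial/PBMC co-cultures at 24 h using SRB absorbance (560 nm) after trichloroacetic acid fixation. Values reflect signal change from the DMSO negative control, fitted bidirectionally.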

[11] = biological target: human CYP1A2, CYP1A2 (gene 1544) (UniProt P05177); test: NVS_ADME_hCYP1A2: NovaScreen (NVS) CYP450-related Enzyme Activity (ADME) Assay for human CYP1A2 (AID 2283102; active means hit-call score of the fitted dose curve at least 0.9, where 1 is the maximum;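 on AC50: fluorescence from turnover of a fluorogenic substrate by recombinant insect-cell CYP1A2; potency for inhibition since loss of fluorescence marks reduced CYP1A2 activity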)
Outline: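 Enzyme activity of insect-cell-expressed human CYP1A2 measured by fluorescence 0.5 h after compound addition, relative to acetonitrile. Compounds first tested in duplicate at 10 uM, actives followed up in concentration series.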

[12] = biological target: human CYP19A1, CYP19A1 (gene 1588) (UniProt P11511); test: NVS_ADME_hCYP19A1: NovaScreen (NVS) CYP450-related Enzyme Activity (ADME) Assay for human CYP19A1 (AID 2283098; active means hit-call score of the fitted dose curve at least 0.9, where 1 is the maximum;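 on AC50: potency for inhibitors seen as loss of fluorescent enzyme signal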)
Outline: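 Compounds were first screened at 10 uM in duplicate against purified enzyme, with a fluorogenic substrate and fluorescence intensity detection after 0.5 h. Inhibition appears as reduced signal against acetonitrile control.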

[13] = biological target: human CYP1A1, CYP1A1 (gene 1543) (UniProt P04798); test: NVS_ADME_hCYP1A1: NovaScreen (NVS) CYP450-related Enzyme Activity (ADME) Assay for human CYP1A1 (AID 2283100; active means hit-call score of the fitted dose curve at least 0.9, where 1 is the maximum)
Outline: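 Chemicals were first tested in duplicate at 10 uM, and those passing a 30% inhibition threshold were rerun as concentration series topping at 20 uM. Fluorescence read-out of recombinant enzyme turnover after 1 h, relative to acetonitrile.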

[14] = read-out: Vascular cell adhesion molecule 1 (VCAM1), VCAM1 (gene 7412); test: BSK_LPS_VCAM1: BioMAP Diversity Plus: LPS Assay for Vascular cell adhesion molecule 1 (VCAM1) Biomarker Activity (AID 2283086); details: primary human HUVEC with PBMC; actives raise or lower the signal
Outline: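 Cells are dosed in an LPS-stimulated endothelial/mononuclear co-culture and, after 24 h, VCAM-1 is quantified by ELISA. Activity in either direction is fitted relative to the DMSO negative control.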

[15] = biological target: human CYP2A6, CYP2A6 (gene 1548) (UniProt P11509); test: NVS_ADME_hCYP2A6: NovaScreen (NVS) CYP450-related Enzyme Activity (ADME) Assay for human CYP2A6 (AID 2283099; active means hit-call score of the fitted dose curve at least 0.9, where 1 is the maximum)
Outline: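 Compounds screened at 10 uM (duplicate) and, if active, titrated to a 20 uM top concentration against insect-cell-expressed CYP2A6. Loss of fluorescent product signal after 0.5 h, relative to acetonitrile baseline, indicates inhibition.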

[16] = biological target: human CYP2B6, CYP2B6 (gene 1555) (UniProt P20813); test: NVS_ADME_hCYP2B6: NovaScreen (NVS) CYP450-related Enzyme Activity (ADME) Assay for human CYP2B6 (AID 2283101; active means hit-call score of the fitted dose curve at least 0.9, where 1 is the maximum)
Outline: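 Cell-free recombinant enzyme assay with a fluorogenic substrate; fluorescence intensity read 1 hour after dosing. Loss of signal relative to acetonitrile negative control indicates inhibition. Primary screen run in duplicate at 10 uM, actives then tested in concentration series.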

Measured: AC50

Sequence of human CYP1A2, CYP1A2 (gene 1544) (P05177 whole entry, looked up): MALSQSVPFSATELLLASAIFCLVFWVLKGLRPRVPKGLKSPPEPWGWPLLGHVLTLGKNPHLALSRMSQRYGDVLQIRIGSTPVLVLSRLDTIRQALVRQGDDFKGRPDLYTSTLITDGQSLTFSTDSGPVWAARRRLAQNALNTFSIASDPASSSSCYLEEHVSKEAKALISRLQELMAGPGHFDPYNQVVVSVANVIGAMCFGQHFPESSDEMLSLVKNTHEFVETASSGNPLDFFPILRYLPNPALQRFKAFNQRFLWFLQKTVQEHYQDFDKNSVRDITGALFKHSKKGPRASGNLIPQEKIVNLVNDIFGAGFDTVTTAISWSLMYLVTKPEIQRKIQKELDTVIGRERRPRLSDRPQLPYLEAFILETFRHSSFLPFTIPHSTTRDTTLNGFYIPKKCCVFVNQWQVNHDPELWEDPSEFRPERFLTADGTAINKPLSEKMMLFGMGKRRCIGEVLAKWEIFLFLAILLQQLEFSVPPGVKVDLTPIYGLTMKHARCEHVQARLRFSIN
Sequence of E-selectin (Homo sapiens) (P16581 whole entry, looked up): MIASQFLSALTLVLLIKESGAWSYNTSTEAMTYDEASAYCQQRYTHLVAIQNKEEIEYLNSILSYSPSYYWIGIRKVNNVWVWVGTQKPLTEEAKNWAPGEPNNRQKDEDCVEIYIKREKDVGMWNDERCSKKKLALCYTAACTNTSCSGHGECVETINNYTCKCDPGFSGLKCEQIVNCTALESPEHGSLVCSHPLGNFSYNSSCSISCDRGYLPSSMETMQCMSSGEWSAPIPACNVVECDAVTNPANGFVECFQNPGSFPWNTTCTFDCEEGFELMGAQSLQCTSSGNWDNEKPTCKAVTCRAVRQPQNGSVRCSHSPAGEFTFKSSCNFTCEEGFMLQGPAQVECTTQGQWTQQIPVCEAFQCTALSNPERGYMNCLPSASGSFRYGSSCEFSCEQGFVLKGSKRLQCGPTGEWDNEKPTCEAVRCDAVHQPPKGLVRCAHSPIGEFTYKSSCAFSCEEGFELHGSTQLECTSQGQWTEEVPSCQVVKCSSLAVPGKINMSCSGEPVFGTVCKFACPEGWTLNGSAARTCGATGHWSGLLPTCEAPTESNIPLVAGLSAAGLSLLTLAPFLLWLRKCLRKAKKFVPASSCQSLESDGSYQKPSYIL
Sequence of human CYP1A1, CYP1A1 (gene 1543) (P04798 whole entry, looked up): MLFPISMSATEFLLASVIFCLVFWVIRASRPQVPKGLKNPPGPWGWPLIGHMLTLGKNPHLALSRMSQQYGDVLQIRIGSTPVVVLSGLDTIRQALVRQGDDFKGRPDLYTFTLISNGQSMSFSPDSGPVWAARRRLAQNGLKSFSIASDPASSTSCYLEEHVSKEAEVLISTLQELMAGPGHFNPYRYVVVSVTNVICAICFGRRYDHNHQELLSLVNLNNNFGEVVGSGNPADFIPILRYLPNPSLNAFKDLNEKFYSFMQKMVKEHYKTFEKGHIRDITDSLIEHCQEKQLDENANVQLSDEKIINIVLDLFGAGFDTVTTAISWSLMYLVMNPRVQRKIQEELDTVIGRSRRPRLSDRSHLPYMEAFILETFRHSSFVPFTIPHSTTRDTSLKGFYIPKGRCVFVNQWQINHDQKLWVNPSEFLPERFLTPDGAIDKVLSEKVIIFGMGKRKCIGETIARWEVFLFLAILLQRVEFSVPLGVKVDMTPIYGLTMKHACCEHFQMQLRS
Sequence of Tumor necrosis factor (Homo sapiens) (P01375 whole entry, looked up): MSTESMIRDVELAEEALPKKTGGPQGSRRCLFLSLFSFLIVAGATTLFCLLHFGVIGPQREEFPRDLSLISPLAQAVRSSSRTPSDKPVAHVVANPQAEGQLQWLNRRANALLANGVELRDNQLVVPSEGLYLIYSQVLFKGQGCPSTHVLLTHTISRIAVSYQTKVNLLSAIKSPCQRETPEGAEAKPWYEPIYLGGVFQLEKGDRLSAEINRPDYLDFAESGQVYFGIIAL
Sequence of human CYP19A1, CYP19A1 (gene 1588) (P11511 whole entry, looked up): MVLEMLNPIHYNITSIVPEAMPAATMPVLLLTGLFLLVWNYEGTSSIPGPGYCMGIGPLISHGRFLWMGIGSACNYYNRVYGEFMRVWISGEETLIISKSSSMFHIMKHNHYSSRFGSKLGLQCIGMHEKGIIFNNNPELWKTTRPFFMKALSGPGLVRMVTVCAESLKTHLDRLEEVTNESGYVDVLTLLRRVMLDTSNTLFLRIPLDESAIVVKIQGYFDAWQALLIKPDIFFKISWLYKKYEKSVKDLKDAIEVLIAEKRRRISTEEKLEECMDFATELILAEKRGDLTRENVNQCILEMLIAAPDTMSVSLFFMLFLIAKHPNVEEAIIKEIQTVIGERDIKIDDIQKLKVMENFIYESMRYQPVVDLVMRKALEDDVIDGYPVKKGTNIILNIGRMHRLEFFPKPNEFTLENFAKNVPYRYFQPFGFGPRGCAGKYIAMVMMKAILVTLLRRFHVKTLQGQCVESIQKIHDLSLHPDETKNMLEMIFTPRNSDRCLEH
Sequence of human CYP2B6, CYP2B6 (gene 1555) (P20813 whole entry, looked up): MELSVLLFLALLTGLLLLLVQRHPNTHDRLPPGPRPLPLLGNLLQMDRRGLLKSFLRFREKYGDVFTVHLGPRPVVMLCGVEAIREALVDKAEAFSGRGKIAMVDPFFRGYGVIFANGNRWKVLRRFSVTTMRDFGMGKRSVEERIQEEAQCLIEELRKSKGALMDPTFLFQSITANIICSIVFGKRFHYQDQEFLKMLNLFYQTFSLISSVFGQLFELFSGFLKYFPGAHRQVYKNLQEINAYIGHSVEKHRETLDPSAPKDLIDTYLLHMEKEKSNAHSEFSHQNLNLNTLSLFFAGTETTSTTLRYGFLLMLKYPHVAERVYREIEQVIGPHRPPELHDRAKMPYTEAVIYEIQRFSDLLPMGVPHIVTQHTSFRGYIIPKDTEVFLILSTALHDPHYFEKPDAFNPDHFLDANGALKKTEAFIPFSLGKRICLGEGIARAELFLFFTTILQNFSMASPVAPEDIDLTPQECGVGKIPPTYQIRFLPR
Sequence of human CYP2A6, CYP2A6 (gene 1548) (P11509 whole entry, looked up): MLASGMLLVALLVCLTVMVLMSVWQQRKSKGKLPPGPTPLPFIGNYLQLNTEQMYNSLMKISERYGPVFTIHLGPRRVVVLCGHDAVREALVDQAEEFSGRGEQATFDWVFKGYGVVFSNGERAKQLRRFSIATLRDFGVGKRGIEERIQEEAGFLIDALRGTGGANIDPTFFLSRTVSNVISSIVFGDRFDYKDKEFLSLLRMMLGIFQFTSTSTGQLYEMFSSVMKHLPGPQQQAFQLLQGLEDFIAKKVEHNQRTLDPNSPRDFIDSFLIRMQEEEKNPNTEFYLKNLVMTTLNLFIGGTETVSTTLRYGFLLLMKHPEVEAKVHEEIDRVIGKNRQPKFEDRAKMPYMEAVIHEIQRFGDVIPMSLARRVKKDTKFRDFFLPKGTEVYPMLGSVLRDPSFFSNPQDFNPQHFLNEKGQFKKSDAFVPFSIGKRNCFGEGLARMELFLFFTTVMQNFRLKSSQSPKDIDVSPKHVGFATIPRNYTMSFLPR

CCCCCCC(C)OC(=O)COc1nc(F)c(Cl)c(N)c1Cl (configuration not stated)
active: [1] 29.8 µM | [2] 35.9 µM | [3] 34.3 µM | CD38, CD38 (gene 952) 30.7 µM | CD40, CD40 (gene 958) 29.5 µM | CD69, CD69 (gene 969) 31 µM | [4] 29.8 µM | [5] 33 µM | [6] 38.5 µM | [7] 12.3 µM | [8] 29.1 µM | [9] 9.53 µM | [10] 34.9 µM
inactive: [11]

CC(=O)[C@H]1CC[C@H]2[C@@H]3CCC4=CC(=O)CC[C@]4(C)[C@H]3CC[C@]12C
inactive: [1] | [2] | [3] | [4] | [6] | [8] | [12]
active: CD38, CD38 (gene 952) 25.7 µM | CD40, CD40 (gene 958) 20 µM | [5] 1.01 µM | [7] 9.94 µM | [9] 28.8 µM | [10] 4.21 µM

CCOC(=O)NCCOc1ccc(Oc2ccccc2)cc1
inactive: [2] | [3] | [6]
active: [1] 14.7 µM | CD38, CD38 (gene 952) 29.1 µM | CD40, CD40 (gene 958) 14.5 µM | CD69, CD69 (gene 969) 25.3 µM | [4] 26.9 µM | [5] 31.8 µM | [7] 15.6 µM | [8] 30 µM | [9] 16.2 µM | [10] 20 µM

c1ccc2[nH]c(-c3cscn3)nc2c1
active: [13] 4.65 µM | [11] 2.47 µM
not listed: [12] | [14] | [15] | [16]
inactive: all other assays above

CCN(Cc1c(F)cccc1Cl)c1c([N+](=O)[O-])cc(C(F)(F)F)cc1[N+](=O)[O-]
inactive: [2] | [3] | CD40, CD40 (gene 958) | CD69, CD69 (gene 969) | [4] | [5] | [6]
active: [1] 11.6 µM | CD38, CD38 (gene 952) 8.9 µM | [7] 8.35 µM | [8] 8.25 µM | [9] 20 µM | [10] 11.4 µM

CSC(=O)c1cccc2nnsc12
active: [3] 4.96 µM | [15] 1.22 µM | [11] 0.653 µM
not listed: [12] | [13] | [16]
inactive: all other assays above

COC(=O)c1c(Cl)nn(C)c1S(=O)(=O)NC(=O)Nc1nc(OC)cc(OC)n1
not listed: [11] | [12] | [13] | [14] | [15] | [16]
inactive: all other assays above

C[C@]12CC[C@@H]3c4ccc(O)cc4C[C@@H](CCCCCCCCCS(=O)CCCC(F)(F)C(F)(F)F)[C@H]3[C@@H]1CC[C@@H]2O (some centres not stated)
active: [5] 3.51 µM
not listed: [11] | [12] | [13] | [14] | [15] | [16]
inactive: all other assays above

O=C(c1ccc(O)cc1O)c1ccc(O)cc1O
active: [9] 20 µM | [12] 5.78 µM and 5.75 µM and 7.34 µM | [16] 6.26 µM | [11] 4.04 µM
not listed: [13] | [15]
inactive: all other assays above

CCC(O)=C1C(=O)CC(C(=O)O)CC1=O (configuration not stated)
not listed: [11] | [12] | [13] | [14] | [15] | [16]
inactive: all other assays above

O=C(c1ccccc1)C1CCCCC1
not listed: [11] | [13] | [14] | [15] | [16]
inactive: all other assays above

O=C(O)c1ccccc1
not listed: [11] | [12] | [13] | [16]
inactive: all other assays above

CCOC(=O)COc1cc(-n2ncc(C(F)(F)F)c(C)c2=O)c(F)cc1Cl
not listed: [11] | [12] | [13] | [14] | [15] | [16]
inactive: all other assays above

C#C[C@]1(O)CC[C@H]2[C@@H]3CCC4=CC(=O)CC[C@@H]4[C@H]3CC[C@@]21CC
active: [1] 14.5 µM | [8] 6.98 µM
not listed: [11] | [12] | [13] | [14] | [15] | [16]
inactive: all other assays above

COCCO
not listed: [11] | [12] | [13] | [14] | [15] | [16]
inactive: all other assays above

CCOC(=O)c1ccc(O)cc1
not listed: [11] | [12] | [13] | [14] | [15] | [16]
inactive: all other assays above

Oc1ccc(C(c2ccc(O)cc2)C(Cl)(Cl)Cl)cc1
inactive: [12]
active: [1] 20 µM | [2] 37 µM | [3] 4.66 µM | CD38, CD38 (gene 952) 27.4 µM | CD40, CD40 (gene 958) 24.4 µM | CD69, CD69 (gene 969) 20 µM | [5] 10.6 µM | [6] 38.9 µM | [7] 20 µM | [8] 14.2 µM | [9] 24.1 µM | [10] 32.3 µM | [13] 10 µM

C#CCOC(=O)[C@@H](C)Oc1ccc(Oc2ncc(Cl)cc2F)cc1
active: [13] 2.24 µM | [16] 0.777 µM | [11] 1.64 µM
not listed: [12] | [15]
inactive: all other assays above
